Data published in PMC11006913.

Key:
Assay in all cases: PBM; 200 nM protein, PBS
Settings in all cases: dsDNA, one strand shown
HESX1 [1] = molecular target: HESX1 (Homo sapiens, UniProt Q9UBX0 95-180, R165K)
HOXB4 [2] = molecular target: HOXB4 (Homo sapiens, UniProt P17483 148-234)
SHOX [3] = molecular target: SHOX (Homo sapiens, UniProt O15266 103-189)
HESX1 [4] = molecular target: HESX1 (Homo sapiens, UniProt Q9UBX0 95-180)
HOXB4 [5] = molecular target: HOXB4 (Homo sapiens, UniProt P17483 148-234, V174I)
ALX1 [6] = molecular target: ALX1 (Homo sapiens, UniProt Q15699 118-204, L144V)
ALX3 [7] = molecular target: ALX3 (Homo sapiens, UniProt O95076 139-225, N203Q)
SHOX [8] = molecular target: SHOX (Homo sapiens, UniProt O15266 103-189, R173C)
ALX1 [9] = molecular target: ALX1 (Homo sapiens, UniProt Q15699 118-204, L144R)
ALX3 [10] = molecular target: ALX3 (Homo sapiens, UniProt O95076 139-225)
PROP1 [11] = molecular target: PROP1 (Homo sapiens, UniProt O75360 56-141)
HESX1 [12] = molecular target: HESX1 (Homo sapiens, UniProt Q9UBX0 95-180, R109Q)
PROP1 [13] = molecular target: PROP1 (Homo sapiens, UniProt O75360 56-141, R99H)
ALX3 [14] = molecular target: ALX3 (Homo sapiens, UniProt O95076 139-225, L168Q)
HESX1 [15] = molecular target: HESX1 (Homo sapiens, UniProt Q9UBX0 95-180, P111T)
ALX3 [16] = molecular target: ALX3 (Homo sapiens, UniProt O95076 139-225, L168V)
PROP1 [17] = molecular target: PROP1 (Homo sapiens, UniProt O75360 56-141, F88S)
HESX1 [18] = molecular target: HESX1 (Homo sapiens, UniProt Q9UBX0 95-180, F115L)
ALX1 [19] = molecular target: ALX1 (Homo sapiens, UniProt Q15699 118-204)
ALX3 [20] = molecular target: ALX3 (Homo sapiens, UniProt O95076 139-225, N203S)
Sequence of ALX3 (Homo sapiens, UniProt O95076 139-225, N203S) (O95076 139-225 N203S): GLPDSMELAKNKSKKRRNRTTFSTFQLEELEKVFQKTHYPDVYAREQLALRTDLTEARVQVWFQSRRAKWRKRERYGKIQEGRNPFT

Sequence of PROP1 (Homo sapiens, UniProt O75360 56-141, R99H) (O75360 56-141 R99H): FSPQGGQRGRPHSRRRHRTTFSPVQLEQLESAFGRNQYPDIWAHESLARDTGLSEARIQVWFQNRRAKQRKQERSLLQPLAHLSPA
Sequence of ALX3 (Homo sapiens, UniProt O95076 139-225) (O95076 139-225): as the sequence (O95076 139-225 N203S) above, with S65N counted along it
Sequence of ALX3 (Homo sapiens, UniProt O95076 139-225, L168Q) (O95076 139-225 L168Q): as the sequence (O95076 139-225 N203S) above, with L30Q, S65N counted along it
Sequence of HESX1 (Homo sapiens, UniProt Q9UBX0 95-180, R165K) (Q9UBX0 95-180 R165K): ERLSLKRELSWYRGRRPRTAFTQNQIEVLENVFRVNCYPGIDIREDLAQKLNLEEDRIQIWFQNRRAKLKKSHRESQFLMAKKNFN
Sequence of HESX1 (Homo sapiens, UniProt Q9UBX0 95-180, F115L) (Q9UBX0 95-180 F115L): as the sequence (Q9UBX0 95-180 R165K) above, with F21L, K71R counted along it
Sequence of SHOX (Homo sapiens, UniProt O15266 103-189, R173C) (O15266 103-189 R173C): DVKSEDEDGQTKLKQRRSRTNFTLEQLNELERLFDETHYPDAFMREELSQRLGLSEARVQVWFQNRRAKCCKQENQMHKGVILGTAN
Sequence of HOXB4 (Homo sapiens, UniProt P17483 148-234, V174I) (P17483 148-234 V174I): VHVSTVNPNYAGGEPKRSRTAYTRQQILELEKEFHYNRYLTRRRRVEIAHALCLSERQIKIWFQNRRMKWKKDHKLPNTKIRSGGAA
Sequence of HESX1 (Homo sapiens, UniProt Q9UBX0 95-180, P111T) (Q9UBX0 95-180 P111T): as the sequence (Q9UBX0 95-180 R165K) above, with P17T, K71R counted along it
Sequence of SHOX (Homo sapiens, UniProt O15266 103-189) (O15266 103-189): as the sequence (O15266 103-189 R173C) above, with C71R counted along it
Sequence of ALX1 (Homo sapiens, UniProt Q15699 118-204, L144V) (Q15699 118-204 L144V): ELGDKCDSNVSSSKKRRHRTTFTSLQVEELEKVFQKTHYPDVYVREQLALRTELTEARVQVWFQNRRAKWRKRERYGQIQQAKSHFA
Sequence of PROP1 (Homo sapiens, UniProt O75360 56-141) (O75360 56-141): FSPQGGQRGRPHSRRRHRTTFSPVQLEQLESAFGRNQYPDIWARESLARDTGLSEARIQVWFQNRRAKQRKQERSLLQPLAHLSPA
Sequence of HESX1 (Homo sapiens, UniProt Q9UBX0 95-180) (Q9UBX0 95-180): as the sequence (Q9UBX0 95-180 R165K) above, with K71R counted along it
Sequence of HESX1 (Homo sapiens, UniProt Q9UBX0 95-180, R109Q) (Q9UBX0 95-180 R109Q): as the sequence (Q9UBX0 95-180 R165K) above, with R15Q, K71R counted along it
Sequence of ALX1 (Homo sapiens, UniProt Q15699 118-204, L144R) (Q15699 118-204 L144R): as the sequence (Q15699 118-204 L144V) above, with V27R counted along it
Sequence of ALX1 (Homo sapiens, UniProt Q15699 118-204) (Q15699 118-204): as the sequence (Q15699 118-204 L144V) above, with V27L counted along it
Sequence of ALX3 (Homo sapiens, UniProt O95076 139-225, N203Q) (O95076 139-225 N203Q): as the sequence (O95076 139-225 N203S) above, with S65Q counted along it
Sequence of HOXB4 (Homo sapiens, UniProt P17483 148-234) (P17483 148-234): as the sequence (P17483 148-234 V174I) above, with I27V counted along it
Sequence of ALX3 (Homo sapiens, UniProt O95076 139-225, L168V) (O95076 139-225 L168V): as the sequence (O95076 139-225 N203S) above, with L30V, S65N counted along it
Sequence of PROP1 (Homo sapiens, UniProt O75360 56-141, F88S) (O75360 56-141 F88S): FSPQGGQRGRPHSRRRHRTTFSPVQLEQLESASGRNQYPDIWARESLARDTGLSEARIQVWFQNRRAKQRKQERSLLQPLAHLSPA

Sequence | binding signal (HESX1 [1]) | binding signal (HOXB4 [2]) | binding signal (SHOX [3]) | binding signal (HESX1 [4]) | binding signal (HOXB4 [5]) | binding signal (ALX1 [6]) | binding signal (ALX3 [7]) | binding signal (SHOX [8]) | binding signal (ALX1 [9]) | binding signal (ALX3 [10]) | binding signal (PROP1 [11]) | binding signal (HESX1 [12]) | binding signal (PROP1 [13]) | binding signal (ALX3 [14]) | binding signal (HESX1 [15]) | binding signal (ALX3 [16]) | binding signal (PROP1 [17]) | binding signal (HESX1 [18]) | binding signal (ALX1 [19]) | binding signal (ALX3 [20])
TAATTAGA | 13.5 upbm affinity estimate (log intensity, higher = more binding, comparable within an allelic series) | 13.5 upbm affinity estimate (log intensity, higher = more binding, comparable within an allelic series) | 13.1 upbm affinity estimate (log intensity, higher = more binding, comparable within an allelic series) | 13.5 upbm affinity estimate (log intensity, higher = more binding, comparable within an allelic series) | 14.2 upbm affinity estimate (log intensity, higher = more binding, comparable within an allelic series) | 12.3 upbm affinity estimate (log intensity, higher = more binding, comparable within an allelic series) | 8.56 upbm affinity estimate (log intensity, higher = more binding, comparable within an allelic series) | 10.5 upbm affinity estimate (log intensity, higher = more binding, comparable within an allelic series) | 12 upbm affinity estimate (log intensity, higher = more binding, comparable within an allelic series) | 12.9 upbm affinity estimate (log intensity, higher = more binding, comparable within an allelic series) | 12.2 upbm affinity estimate (log intensity, higher = more binding, comparable within an allelic series) | 10 upbm affinity estimate (log intensity, higher = more binding, comparable within an allelic series) | 12.2 upbm affinity estimate (log intensity, higher = more binding, comparable within an allelic series) | 11.3 upbm affinity estimate (log intensity, higher = more binding, comparable within an allelic series) | 12.1 upbm affinity estimate (log intensity, higher = more binding, comparable within an allelic series) | 10.9 upbm affinity estimate (log intensity, higher = more binding, comparable within an allelic series) | 8.08 upbm affinity estimate (log intensity, higher = more binding, comparable within an allelic series) | 8.35 upbm affinity estimate (log intensity, higher = more binding, comparable within an allelic series) | 13 upbm affinity estimate (log intensity, higher = more binding, comparable within an allelic series) | 8.71 upbm affinity estimate (log intensity, higher = more binding, comparable within an allelic series)
CTAATTGA | 13.2 upbm affinity estimate (log intensity, higher = more binding, comparable within an allelic series) | 13.3 upbm affinity estimate (log intensity, higher = more binding, comparable within an allelic series) | 12.6 upbm affinity estimate (log intensity, higher = more binding, comparable within an allelic series) | 13.2 upbm affinity estimate (log intensity, higher = more binding, comparable within an allelic series) | 14 upbm affinity estimate (log intensity, higher = more binding, comparable within an allelic series) | 11.9 upbm affinity estimate (log intensity, higher = more binding, comparable within an allelic series) | 8.21 upbm affinity estimate (log intensity, higher = more binding, comparable within an allelic series) | 9.97 upbm affinity estimate (log intensity, higher = more binding, comparable within an allelic series) | 11.5 upbm affinity estimate (log intensity, higher = more binding, comparable within an allelic series) | 12.7 upbm affinity estimate (log intensity, higher = more binding, comparable within an allelic series) | 11.8 upbm affinity estimate (log intensity, higher = more binding, comparable within an allelic series) | 9.83 upbm affinity estimate (log intensity, higher = more binding, comparable within an allelic series) | 12.1 upbm affinity estimate (log intensity, higher = more binding, comparable within an allelic series) | 10.8 upbm affinity estimate (log intensity, higher = more binding, comparable within an allelic series) | 11.8 upbm affinity estimate (log intensity, higher = more binding, comparable within an allelic series) | 10.2 upbm affinity estimate (log intensity, higher = more binding, comparable within an allelic series) | 7.7 upbm affinity estimate (log intensity, higher = more binding, comparable within an allelic series) | 7.77 upbm affinity estimate (log intensity, higher = more binding, comparable within an allelic series) | 12.8 upbm affinity estimate (log intensity, higher = more binding, comparable within an allelic series) | 8.38 upbm affinity estimate (log intensity, higher = more binding, comparable within an allelic series)
CCTAATTA | 13.4 upbm affinity estimate (log intensity, higher = more binding, comparable within an allelic series) | 13.5 upbm affinity estimate (log intensity, higher = more binding, comparable within an allelic series) | 13 upbm affinity estimate (log intensity, higher = more binding, comparable within an allelic series) | 13.3 upbm affinity estimate (log intensity, higher = more binding, comparable within an allelic series) | 14.2 upbm affinity estimate (log intensity, higher = more binding, comparable within an allelic series) | 12.2 upbm affinity estimate (log intensity, higher = more binding, comparable within an allelic series) | 8.45 upbm affinity estimate (log intensity, higher = more binding, comparable within an allelic series) | 10.4 upbm affinity estimate (log intensity, higher = more binding, comparable within an allelic series) | 11.8 upbm affinity estimate (log intensity, higher = more binding, comparable within an allelic series) | 12.9 upbm affinity estimate (log intensity, higher = more binding, comparable within an allelic series) | 12.1 upbm affinity estimate (log intensity, higher = more binding, comparable within an allelic series) | 9.96 upbm affinity estimate (log intensity, higher = more binding, comparable within an allelic series) | 12.2 upbm affinity estimate (log intensity, higher = more binding, comparable within an allelic series) | 11.2 upbm affinity estimate (log intensity, higher = more binding, comparable within an allelic series) | 12 upbm affinity estimate (log intensity, higher = more binding, comparable within an allelic series) | 10.8 upbm affinity estimate (log intensity, higher = more binding, comparable within an allelic series) | 7.86 upbm affinity estimate (log intensity, higher = more binding, comparable within an allelic series) | 8.21 upbm affinity estimate (log intensity, higher = more binding, comparable within an allelic series) | 12.9 upbm affinity estimate (log intensity, higher = more binding, comparable within an allelic series) | 8.58 upbm affinity estimate (log intensity, higher = more binding, comparable within an allelic series)
TAATTGCA | 12 upbm affinity estimate (log intensity, higher = more binding, comparable within an allelic series) |  | 11.4 upbm affinity estimate (log intensity, higher = more binding, comparable within an allelic series) | 12.1 upbm affinity estimate (log intensity, higher = more binding, comparable within an allelic series) |  |  |  | 9.1 upbm affinity estimate (log intensity, higher = more binding, comparable within an allelic series) |  |  | 11.1 upbm affinity estimate (log intensity, higher = more binding, comparable within an allelic series) | 8.74 upbm affinity estimate (log intensity, higher = more binding, comparable within an allelic series) | 11.1 upbm affinity estimate (log intensity, higher = more binding, comparable within an allelic series) | 10.2 upbm affinity estimate (log intensity, higher = more binding, comparable within an allelic series) | 10.6 upbm affinity estimate (log intensity, higher = more binding, comparable within an allelic series) |  | 7.7 upbm affinity estimate (log intensity, higher = more binding, comparable within an allelic series) | 7.5 upbm affinity estimate (log intensity, higher = more binding, comparable within an allelic series) |  | 
CCCCGGCG | 6.58 upbm affinity estimate (log intensity, higher = more binding, comparable within an allelic series) |  | 6.85 upbm affinity estimate (log intensity, higher = more binding, comparable within an allelic series) | 6.57 upbm affinity estimate (log intensity, higher = more binding, comparable within an allelic series) |  |  | 7.82 upbm affinity estimate (log intensity, higher = more binding, comparable within an allelic series) | 7.05 upbm affinity estimate (log intensity, higher = more binding, comparable within an allelic series) |  | 7.76 upbm affinity estimate (log intensity, higher = more binding, comparable within an allelic series) |  | 6.61 upbm affinity estimate (log intensity, higher = more binding, comparable within an allelic series) |  | 7.73 upbm affinity estimate (log intensity, higher = more binding, comparable within an allelic series) | 6.61 upbm affinity estimate (log intensity, higher = more binding, comparable within an allelic series) | 7.68 upbm affinity estimate (log intensity, higher = more binding, comparable within an allelic series) |  | 6.51 upbm affinity estimate (log intensity, higher = more binding, comparable within an allelic series) |  | 7.81 upbm affinity estimate (log intensity, higher = more binding, comparable within an allelic series)
